A short description of assay [1]: NCI Yeast Anticancer Drug Screen. Data for the rad50 strain (AID 155).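 Further: 0% = growth of vehicle-only cultures of the same strain.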 Particulars: S. cerevisiae rad50 strain growth inhibition, hits give high values. In a few lines:
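Relative growth inhibition (compound vs vehicle) was measured in yeast with a defined repair-gene alteration.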

Assay [2] is described as follows: NCI Yeast Anticancer Drug Screen. Data for the mec2-1 strain (AID 157). Particulars: S. cerevisiae mec2-1 strain, hits give high values. In outline:
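Compounds were applied to mec2-1 yeast cells. Their growth was then compared with that of vehicle-treated cultures to give growth inhibition.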

Assay [3] is described as follows: NCI Yeast Anticancer Drug Screen. Data for the sgs1 mgt1 strain (AID 161).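 Further: 0% = growth of cultures given vehicle only.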 To be noted: S. cerevisiae sgs1 mgt1 strain, hits give high values. In a few lines: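 Compounds are added to genetically altered yeast, and growth is compared with cultures given vehicle alone to give percent inhibition.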
A short description of assay [4]: NCI Yeast Anticancer Drug Screen. Data for the cln2 rad14 strain (AID 165).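 Further: 0% = growth equal to vehicle treated cultures.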 Particulars: S. cerevisiae cln2 rad14 strain, hits give high values. In outline: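 Strain: cln2 rad14 yeast, altered in cell cycle control and DNA damage repair. Read-out: growth inhibition vs vehicle.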
Assay [5] in a line: NCI Yeast Anticancer Drug Screen. Data for the bub3 strain (AID 167). Particulars: S. cerevisiae bub3 mutant strain, hits give high values. In outline: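 Screening used yeast with an engineered genetic alteration affecting cell cycle control. Compound-exposed cultures were compared with vehicle cultures, and reduced growth was taken as inhibition.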
The nature of assay [6]: NCI Yeast Anticancer Drug Screen. Data for the mlh1 rad18 strain (AID 175). Particulars: S. cerevisiae mlh1 rad18 strain growth inhibition, hits give high values. In a few lines: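 A repair-deficient yeast strain is exposed to test compound, and growth is scored relative to vehicle-treated controls.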
Setting [7] is: at 5.0 µM (retest, dose inferred, filed as 0.5).
Where [8] appears, read: at 50.0 µM (retest, dose inferred, filed as 5.0).

Each structure is given as a SMILES string. Compounds without any hit were thinned out: in the full panel of roughly 79,000, 15% have a hit. A number with no mark means an inactive call. Active and inactive are the calls of the source. No stated cut-off is given here; in the data, active means growth inhibition above about 70%; inactive means the rest.

Turning to `O=NNc1ccc2cc3ccc(NN=O)cc3nc2c1`, the growth inhibition in assay [1] (setting [7]) was 16%; in assay [1] (setting [8]) it was 25%; in assay [1] (at 50.0 µM) it was 43.2%; in assay [2] (setting [7]), 6%; in assay [2] (setting [8]) it was 26%; in assay [2] (at 50.0 µM), -11.1%. For the same compound, the growth inhibition in assay [3] (setting [7]) was 7%; in assay [3] (setting [8]), 24%; in assay [3] (at 50.0 µM) it was 52.5%; in assay [4] (setting [7]), 11%; in assay [4] (setting [8]) it was 24%; in assay [4] (at 50.0 µM) it was 27.7%. Also, the growth inhibition in assay [5] (setting [7]) is 9%; in assay [5] (setting [8]), 14%; in assay [5] (at 50.0 µM) it was 34.6%; in assay [6] (setting [7]), 15%; in assay [6] (setting [8]), 31%; in assay [6] (at 50.0 µM), 52.7%.
On to `NC1OC(COC(=O)c2ccccc2)C(O)C(OC(=O)c2ccccc2)C1OC(=O)c1ccccc1` (stereo not given), for which the growth inhibition in assay [1] (setting [7]) was 0%; in assay [1] (setting [8]), 97% (active); in assay [1] (at 50.0 µM) it was 97% (active); in assay [2] (setting [7]), 2%; in assay [2] (setting [8]) it was 98% (active); in assay [2] (at 50.0 µM), 96.8% (active). Also, the growth inhibition was 11% in assay [3] (setting [7]); 98% (active) in assay [3] (setting [8]); 97.7% (active) in assay [3] (at 50.0 µM); 11% in assay [4] (setting [7]); 97% (active) in assay [4] (setting [8]); 95.3% (active) in assay [4] (at 50.0 µM). Besides, the growth inhibition in assay [5] (setting [7]) is -1%; in assay [5] (setting [8]), 98% (active); in assay [5] (at 50.0 µM), 93.8% (active); in assay [6] (setting [7]), 4%; in assay [6] (setting [8]) it was 97% (active); in assay [6] (at 50.0 µM) it was 95.8% (active).
With `CC(=O)OCc1cc2c(s1)C(=O)c1sccc1C2=O`, the growth inhibition in assay [1] (setting [7]) was 21%; in assay [1] (setting [8]), 83% (active); in assay [1] (at 50.0 µM), 49.6%; in assay [2] (setting [7]), 8%; in assay [2] (setting [8]), 67%; in assay [2] (at 50.0 µM), 81% (active). In addition, the growth inhibition is 12% in assay [3] (setting [7]); 15% in assay [3] (setting [8]); 88.8% (active) in assay [3] (at 50.0 µM); 11% in assay [4] (setting [7]); 21% in assay [4] (setting [8]); 86.2% (active) in assay [4] (at 50.0 µM). The growth inhibition in assay [5] (setting [7]) is 41%; in assay [5] (setting [8]) it was 60%; in assay [5] (at 50.0 µM), 88.7% (active); in assay [6] (setting [7]), 24%; in assay [6] (setting [8]), 89% (active); in assay [6] (at 50.0 µM), 89% (active).
In the case of `COc1ccc2c(C)c(N=C=S)c(=O)oc2c1`, the growth inhibition in assay [1] (setting [7]) was 35%; in assay [1] (setting [8]), 79% (active); in assay [1] (at 50.0 µM), 60.2%; in assay [2] (setting [7]) it was 13%; in assay [2] (setting [8]), 78% (active); in assay [2] (at 50.0 µM) it was 69%. Moreover, the growth inhibition in assay [3] (setting [7]) is 34%; in assay [3] (setting [8]), 81% (active); in assay [3] (at 50.0 µM), 48%; in assay [4] (setting [7]), 6%; in assay [4] (setting [8]) it was 33%; in assay [4] (at 50.0 µM), 1.75%. In addition, the growth inhibition in assay [5] (setting [7]) is 29%; in assay [5] (setting [8]), 87% (active); in assay [5] (at 50.0 µM), 89% (active); in assay [6] (setting [7]), 42%; in assay [6] (setting [8]), 89% (active); in assay [6] (at 50.0 µM), 74.7% (active).
Turning to `O=C(O)c1ccc([N+](=O)[O-])o1`, the growth inhibition in assay [1] (setting [7]) is 6%; in assay [1] (setting [8]), 32%; in assay [1] (at 50.0 µM), 61%; in assay [2] (setting [7]) it was 1%; in assay [2] (setting [8]), 16%; in assay [2] (at 50.0 µM) it was 25.1%. In addition, the growth inhibition in assay [3] (setting [7]) is 4%; in assay [3] (setting [8]) it was 27%; in assay [3] (at 50.0 µM), 70.8% (active); in assay [4] (setting [7]), 3%; in assay [4] (setting [8]), 11%; in assay [4] (at 50.0 µM), 17.6%. Moreover, the growth inhibition in assay [5] (setting [7]) was -3%; in assay [5] (setting [8]), 10%; in assay [5] (at 50.0 µM) it was 38.3%; in assay [6] (setting [7]), 6%; in assay [6] (setting [8]) it was 41%; in assay [6] (at 50.0 µM), 71.5% (active).
In the case of `CCCCN1CCN(c2ccc([N+](=O)[O-])c3no[n+]([O-])c23)CC1`, the growth inhibition in assay [1] (setting [7]) is 97% (active); in assay [1] (setting [8]), 99% (active); in assay [1] (at 50.0 µM) it was 90.5% (active); in assay [2] (setting [7]), 94% (active); in assay [2] (setting [8]) it was 99% (active); in assay [2] (at 50.0 µM), 93.2% (active). The growth inhibition in assay [3] (setting [7]) is 90% (active); in assay [3] (setting [8]), 99% (active); in assay [3] (at 50.0 µM), 90.2% (active); in assay [4] (setting [7]), 43%; in assay [4] (setting [8]), 98% (active); in assay [4] (at 50.0 µM) it was 88.2% (active). In addition, the growth inhibition in assay [5] (setting [7]) is 58%; in assay [5] (setting [8]), 98% (active); in assay [5] (at 50.0 µM), 91.2% (active); in assay [6] (setting [7]), 96% (active); in assay [6] (setting [8]), 99% (active); in assay [6] (at 50.0 µM), 90.5% (active).
Consider `CC(=O)NC(C)(C)C1CCC(C)=C(c2ccccc2)C1` (stereo not given), for which the growth inhibition in assay [1] (setting [7]) is -10%; in assay [1] (setting [8]), 2%; in assay [1] (at 50.0 µM) it was 32.8%; in assay [2] (setting [7]), -9%; in assay [2] (setting [8]), -5%; in assay [2] (at 50.0 µM), -17.6%. The growth inhibition in assay [3] (setting [7]) was 5%; in assay [3] (setting [8]), 8%; in assay [3] (at 50.0 µM) it was 67.2%; in assay [4] (setting [7]) it was 19%; in assay [4] (setting [8]) it was 44%; in assay [4] (at 50.0 µM) it was 18.6%. Further, the growth inhibition in assay [5] (setting [7]) is 17%; in assay [5] (setting [8]), 29%; in assay [5] (at 50.0 µM) it was 27.6%; in assay [6] (setting [7]), -3%; in assay [6] (setting [8]), 29%; in assay [6] (at 50.0 µM), -21.2%.
Consider `O=C1c2ccc(Cl)cc2C(=O)c2cc(Cl)ccc21`, for which the growth inhibition in assay [1] (setting [7]) was 7%; in assay [1] (setting [8]), 99% (active); in assay [1] (at 50.0 µM), 91.9% (active); in assay [2] (setting [7]), 11%; in assay [2] (setting [8]) it was 98% (active); in assay [2] (at 50.0 µM), 46.5%. The growth inhibition in assay [3] (setting [7]) is 3%; in assay [3] (setting [8]), 99% (active); in assay [3] (at 50.0 µM), 65.3%; in assay [4] (setting [7]), -12%; in assay [4] (setting [8]), 99% (active); in assay [4] (at 50.0 µM), 14.3%. Besides, the growth inhibition in assay [5] (setting [7]) was 19%; in assay [5] (setting [8]), 99% (active); in assay [5] (at 50.0 µM) it was 89.2% (active); in assay [6] (setting [7]) it was 8%; in assay [6] (setting [8]), 99% (active); in assay [6] (at 50.0 µM), 77% (active).
In the case of `O=[N+]([O-])c1ccc(/C=c2\sc3scc(-c4ccc([N+](=O)[O-])cc4)[n+]3\c2=C/c2ccc([N+](=O)[O-])cc2)cc1`, the growth inhibition in assay [1] (setting [7]) was 99% (active); in assay [1] (setting [8]) it was 99% (active); in assay [1] (at 50.0 µM) it was 86.9% (active); in assay [2] (setting [7]), 100% (active); in assay [2] (setting [8]), 99% (active); in assay [2] (at 50.0 µM), 75.5% (active). The growth inhibition was 88% (active) in assay [3] (setting [7]); 99% (active) in assay [3] (setting [8]); 97.5% (active) in assay [3] (at 50.0 µM); 94% (active) in assay [4] (setting [7]); 99% (active) in assay [4] (setting [8]); 69.3% in assay [4] (at 50.0 µM). Moreover, the growth inhibition in assay [5] (setting [7]) is 99% (active); in assay [5] (setting [8]), 99% (active); in assay [5] (at 50.0 µM), 54.1%; in assay [6] (setting [7]), 99% (active); in assay [6] (setting [8]), 99% (active); in assay [6] (at 50.0 µM) it was 94.6% (active).
For `O=C(Nc1ccccc1Cl)c1cccnc1`, the growth inhibition in assay [1] (setting [7]) was -146%; in assay [1] (setting [8]), -174%; in assay [1] (at 50.0 µM), 6.55%; in assay [2] (setting [7]), -48%; in assay [2] (setting [8]), -56%; in assay [2] (at 50.0 µM), 14.8%. The growth inhibition in assay [3] (setting [7]) was -56%; in assay [3] (setting [8]) it was -70%; in assay [3] (at 50.0 µM) it was 9.25%; in assay [4] (setting [7]), -48%; in assay [4] (setting [8]), -63%; in assay [4] (at 50.0 µM), 51.6%. The growth inhibition is -63% in assay [5] (setting [7]); -81% in assay [5] (setting [8]); -7.4% in assay [5] (at 50.0 µM); -112% in assay [6] (setting [7]); -123% in assay [6] (setting [8]); 4.45% in assay [6] (at 50.0 µM).
